Assay outcomes from PubChem.
Vaccinia mCherry = vaccinia inhibition (mCherry reporter); Vaccinia virus mCherry reporter infection, fluorescence; Potency, µM (titrated, usually from 36.5 µM), for the others: at the top dose activity change, negative = inhibition, usual class: inhibitors; 0.63% of 310,000 active; AID 720579; calls by dose curve; tested in A549 cells; further: nearly all actives have a fitted effect of over 35% in size
VACV Venus inh = inhibitors of vaccinia virus (Venus reporter); Vaccinia virus Venus reporter expression, fluorescence; Potency, µM (series often up to 36.5 µM), for inactives: top-dose activity change, negative = inhibition, usual class: inhibitors; 0.46% of 330,000 active; calls by dose curve; tested in A549 cells; further: nearly all actives have a fitted effect of over 30% in size
HCV inh = HCV inhibition; Huh7.5.1 HCVcc-Cre infection, luciferase reporter, 44 h; Potency, µM (top dose mostly 41.8 µM), without a hit: at the top dose activity change, negative = inhibition, actives largely listed as inhibitors; 3.4% of 340,000 active; AID 651820; active means well fitted inhibition curve with a large enough effect; inconclusive means small, poorly fitted or top-dose-only effect, or another doubt; inactive means no such curve, though single readings can be large or run the other way
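Infectious HCVcc-Cre (~0.5 moi) was added to cells just after compound, with cells seeded 4 h earlier at 1,000 per well. Luciferase activity after 44 h culture reported infection; substrate was incubated 15 min at room temperature before reading.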
Starred values were filed as active, the others as inactive; ! = not active in a repeat; [ ] = remark or other dose. Rows were chosen to be rich in hits. Some 3.3% of all compounds tested hit in one or more screens of this group. On the % scale 0 is the no-effect control and ±100 the full control effect; potency means the concentration at half of the fitted maximal effect.

`COc1ccc(NC(=O)N(C)C[C@H]2Oc3c(NC(=O)C4CC4)cccc3C(=O)N([C@H](C)CO)C[C@@H]2C)cc1` gave Vaccinia mCherry -13.0%, VACV Venus inh -3.4% and HCV inh 3.6%.
Nc1c(Cl)ncnc1N/N=C/c1ccc2ccccc2n1 was read as Vaccinia mCherry 2.82µM*, VACV Venus inh inconclusive and HCV inh 3.98µM*.
`COc1cccc(-c2nn(C)c3sc(C(=O)NCCCN(C)Cc4ccccc4)cc23)c1` gave Vaccinia mCherry inactive, VACV Venus inh inconclusive and HCV inh inconclusive.
For O=C(Nc1ccc2oc(-c3cccnc3)nc2c1)c1ccc([N+](=O)[O-])o1 the results were Vaccinia mCherry -12.0%, VACV Venus inh -6.0% and HCV inh 2.51µM*.
For CN1CCN(c2ccc(NC(=O)COc3cccc4ccccc34)cc2)CC1 the results were Vaccinia mCherry inconclusive, VACV Venus inh 3.5% and HCV inh -17.9%.
For COc1ccccc1/C=C/c1nc2ccccc2o1 the results were Vaccinia mCherry -13.3% and VACV Venus inh -7.5%.
C[C@@H]1CN([C@@H](C)CO)C(=O)c2cc(NC(=O)Nc3ccc(F)cc3)ccc2O[C@@H]1CN(C)Cc1ccc(Oc2ccccc2)cc1 was read as Vaccinia mCherry inconclusive, VACV Venus inh 10µM* and HCV inh inconclusive.
`Cc1ccc(NC(=O)C2CCCN(S(=O)(=O)c3cccc4nsnc34)C2)cc1C` (stereo not given) gave Vaccinia mCherry -18.2% and VACV Venus inh -5.1%.
O=C1Nc2cc(C(=O)N3CCC4(CC3)OCCO4)ccc2S/C1=C\c1ccccc1 was read as Vaccinia mCherry -22.7%, VACV Venus inh -12.0% and HCV inh inconclusive.
COc1ccc(C(CCN2CCOCC2)c2c(OC)cc(OC)c3ccc(=O)oc23)cc1 (stereo not given) was read as Vaccinia mCherry -21.3%, VACV Venus inh -9.8% and HCV inh 2.82µM*.
`O=C(O)c1nn(CC(=O)N(C2CCCCC2)C2CCCCC2)c(=O)c2ccccc12` gave Vaccinia mCherry inactive, VACV Venus inh -13.8% and HCV inh inconclusive.
COc1ccc(-c2nn(-c3ccccc3)cc2/C=N/n2cnnc2)cc1OC was read as VACV Venus inh 13.9% and HCV inh inconclusive.
Screening CC(C)=CCc1c2c(c3occ(-c4ccc(O)c(O)c4)c(=O)c3c1O)C=CC(C)(C)O2 returned Vaccinia mCherry 10µM*, VACV Venus inh 11.2µM* and HCV inh inconclusive.
CCOCCCNC(=O)c1c(NC(=O)c2nc(SCC)ncc2Cl)sc2c1CCCC2 was read as Vaccinia mCherry 4.5% and VACV Venus inh -5.6%.
COc1cc(O)ccc1-c1nc2ccc(Br)cn2c1Nc1ccccc1C was read as Vaccinia mCherry -8.7%[7.34 µM] and VACV Venus inh -8.7%[7.34 µM].
For Cc1ccc(C(=O)Nc2ccc(NC(=O)c3cccs3)cc2)cc1[N+](=O)[O-] the results were HCV inh -19.7%.
For CCn1cc(CN2CCC(C(=O)Nc3cccc(-c4cccc(OC)c4)c3)CC2)cn1 the results were Vaccinia mCherry -13.2%, VACV Venus inh -6.7% and HCV inh 4.0%.
For CCOC(=O)C1CCN(C(c2cccnc2)c2c(NC(=O)c3ccco3)sc(C)c2C)CC1 (stereo not given) the results were Vaccinia mCherry inconclusive, VACV Venus inh inconclusive and HCV inh 6.31µM*.
`CCOc1ccc(N=Nc2cc(C(C)C)ccc2O)cc1` gave Vaccinia mCherry -13.7%, VACV Venus inh -8.2% and HCV inh -14.2%.
Screening COc1ccccc1CC(=O)NO returned Vaccinia mCherry -2.1% and VACV Venus inh -7.1%.
`CCOc1ccc(C(=O)NNC(=O)C2CC(=O)N(c3ccc(C)cc3)C2)cc1` (stereo not given) gave Vaccinia mCherry inactive, VACV Venus inh -11.7% and HCV inh -21.5%.
For COc1cc(CNCCCN2CCOCC2)c(Br)cc1OCC(=O)Nc1ccccc1C the results were Vaccinia mCherry inactive, VACV Venus inh -22.4% and HCV inh 1.58µM*.
For CCOC(=O)c1cc2c3ccccc3n(CC)c2nc1N the results were Vaccinia mCherry inactive, VACV Venus inh 0.0% and HCV inh inconclusive.
COc1ccc(CCN)cc1OC was read as Vaccinia mCherry 3.4%, VACV Venus inh -2.7% and HCV inh 5.2%.
`CCNS(=O)(=O)c1ccc(CCC(N)=O)cc1` gave Vaccinia mCherry -8.8%, VACV Venus inh -10.3% and HCV inh 16.1%.
For C[C@@H]1CN([C@H](C)CO)C(=O)c2cc(NC(=O)Cc3ccccc3)ccc2O[C@H]1CN(C)Cc1ccc(Oc2ccccc2)cc1 the results were Vaccinia mCherry inconclusive, VACV Venus inh inconclusive and HCV inh 11.2µM*.
For Cc1nnsc1C(=O)N/N=C/c1ccc2ccccc2c1O the results were Vaccinia mCherry 2.24µM*, VACV Venus inh inconclusive and HCV inh inconclusive.
`CCN(CC)S(=O)(=O)c1ccc(Cl)c(C(=O)Nc2nnc(C)s2)c1` gave HCV inh 22.4µM*.
Screening COc1ccc2cc(C(=O)N/N=C/c3cc(OC)c(OC)c(OC)c3)[nH]c2c1 returned HCV inh -14.4%.
c1ccc(COc2ncnc3c2ncn3CCCNCc2cccs2)cc1 was read as Vaccinia mCherry -11.7% and VACV Venus inh -16.2%.
Screening CC(=O)NCCNC(=O)c1ccc2c(=O)n(CCc3ccccc3)c(=O)[nH]c2c1 returned Vaccinia mCherry -3.9% and VACV Venus inh 1.6%.
`O=C(NC(=S)Nc1ccc(N2CCCCC2)cc1)c1ccc2c(c1)OCCO2` gave Vaccinia mCherry -23.6%, VACV Venus inh -11.6% and HCV inh 13.1%.
For CCCOC(=O)c1c(NC(=O)C2c3ccccc3Oc3ccccc32)sc2c1CCC(C)C2 (stereo not given) the results were Vaccinia mCherry -2.0% and VACV Venus inh -1.6%.
`CCC(=O)NC(c1ccccc1OC)c1ccc2cccnc2c1O` (stereo not given) gave Vaccinia mCherry inconclusive, VACV Venus inh inconclusive and HCV inh 2.51µM*.
For O=C(CSc1nc2ccccc2c(=O)n1CCCN1CCOCC1)c1c[nH]c2ccccc12 the results were Vaccinia mCherry -17.4%, VACV Venus inh -16.2% and HCV inh 14.1µM*.
For COc1cc(OC)c2cc(C(=O)N/N=C/c3cccc(OC)c3O)[nH]c2c1 the results were Vaccinia mCherry 11.2µM*, VACV Venus inh -25.7% and HCV inh 8.91µM*.
For CN(C)S(=O)(=O)c1ccc(C(=O)NCCSc2c(-c3ccc(Cl)cc3)[nH]c3ccccc23)cc1 the results were Vaccinia mCherry -22.8% and VACV Venus inh -26.7%.
O=C(COc1cccc2cccnc12)Nc1nccs1 was read as HCV inh -10.0%.
Screening COc1cccc(-c2cc3c(c(OC)c2)OCCN(Cc2ccccc2O)C3)n1 returned Vaccinia mCherry inactive and VACV Venus inh -8.9%.
COC(=O)c1c(NC(=O)Cc2ccccc2)sc2c1CCN(C(C)C)C2 was read as Vaccinia mCherry inconclusive, VACV Venus inh -22.7% and HCV inh inconclusive.
`CN(C)c1ccc(CNC(=O)c2ccc3c(c2)N(C)C(=O)C2CCCCN32)cc1` (stereo not given) gave Vaccinia mCherry inactive and VACV Venus inh -7.6%.
`CN1CCN(c2ccc(NC(=O)COc3ccc4ccccc4c3)cc2)CC1` gave Vaccinia mCherry inconclusive, VACV Venus inh -14.5% and HCV inh inconclusive.
`O=C(NS(=O)(=O)Oc1ccccc1F)OC[C@@H]1CCCN2CCCCC12` (stereo not given in full) gave Vaccinia mCherry -16.4%, VACV Venus inh -12.5% and HCV inh -8.5%.
